Assay outcomes: PubChem BioAssay, National Center for Advancing Translational Sciences (NCATS)
RE007 growth inh – less growth of the S. pombe RE007 Vpr strain; S. pombe RE007 Vpr strain, BacTiter-Glo ATP luminescence, 24 h; AID 651644; Potency, µM (doses to about 92.2 µM), for inactives: at the top dose activity change, negative = less growth, most hits filed as inhibitors; 360,000 tested, 0.21% active; active means well fitted falling curve with a large enough effect; inconclusive means small, poorly fitted or top-dose-only effect; inactive means no such curve, though single readings can be large or run the other way; further: nearly all actives have a fitted effect of over 50% in size
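Fission yeast strain RE007, carrying one chromosomally integrated HIV-1 vpr copy, was seeded at OD 0.01 in PMG+AL medium with 23 nL pinned compound. After 24 h at 30 °C and 99% humidity, viability was read by BacTiter-Glo luminescence.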
Tb PYK inh – T. brucei pyruvate kinase inhibition. AID 624173. Potency, µM (doses to about 76.8 µM), for the others: at the highest dose activity, negative = inhibition, usual class: inhibitors. TbPYK enzyme, Kinase-Glo Plus ATP luminescence, 45 min. 410,000 tested, 0.12% active. Q57TT1; further: nearly all actives have a fitted effect of over 50% in size
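TbPYK + substrate in 50 mM TEA pH 7.2, 100 mM KCl, 10 mM MgCl2, 0.05% BSA, 0.01% Tween-20; cpd pinned; ADP 130 uM final; 45 min RT; Kinase-Glo Plus 10 min; luminescence endpoint.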
AmpC detergent – inhibitors of E. coli AmpC beta-lactamase with detergent; P00811; AmpC hydrolysis of nitrocefin, absorbance 480 nm, 0.01% Triton; Potency, µM (doses to about 114 µM), inactives show at the top dose activity change, negative = inhibition, hits mostly inhibitors; 370,000 tested, 0.041% active;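 further: 0% = no-compound wells and -100% = no-enzyme wells; nearly all actives have a fitted effect of over 25% in size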
Target sequence (P00811 whole entry, looked up): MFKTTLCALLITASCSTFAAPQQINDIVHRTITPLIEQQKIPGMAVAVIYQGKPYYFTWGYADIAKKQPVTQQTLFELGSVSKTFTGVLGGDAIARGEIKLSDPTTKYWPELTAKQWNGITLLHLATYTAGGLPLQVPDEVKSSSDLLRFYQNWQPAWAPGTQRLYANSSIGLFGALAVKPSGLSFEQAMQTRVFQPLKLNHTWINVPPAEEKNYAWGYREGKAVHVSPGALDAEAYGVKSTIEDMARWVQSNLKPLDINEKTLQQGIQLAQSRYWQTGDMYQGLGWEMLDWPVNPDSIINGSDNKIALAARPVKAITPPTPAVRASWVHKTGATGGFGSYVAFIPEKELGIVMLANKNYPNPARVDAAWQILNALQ
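20 mM phosphate pH 7.0 + 0.01% (detergent screen) or 0.0001% Triton X-100; 5.3 nM AmpC reagent; cpd preinc 15 min RT; nitrocefin (800 uM stock) to start; A480 q20 s × 4 min; Activity was normalised to no-enzyme and no-compound control wells.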
AmpC no deterg – blocks E. coli AmpC beta-lactamase in detergent-free assay. P00811. AmpC nitrocefin hydrolysis, absorbance 480 nm, 0.0001% Triton. Potency, µM (series often up to 57.1 µM), inactives show at the top dose activity change, negative = inhibition, actives largely listed as inhibitors. 330,000 tested, 0.52% active. AID 485341;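 further: plate controls were no compound for no effect and no enzyme for full effect; nearly all actives have a fitted effect of over 20% in size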
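AmpC (5.3 nM in the dispensed reagent) in 20 mM phosphate pH 7.0 with 0.01% (detergent screen) or 0.0001% Triton X-100 was preincubated with compounds for 15 min at room temperature. Nitrocefin was then added from an 800 uM solution, and hydrolysis was followed at 480 nm.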
LmPK inh – blocks Leishmania mexicana pyruvate kinase activity. Q27686. purified LmPK, Kinase-Glo ATP luminescence, 1 h. Potency, µM (top dose mostly 57.5 µM), for the others: at the top dose activity change, negative = inhibition, most hits filed as inhibitors. 290,000 tested, 0.37% active
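Screened at intermediate enzyme activity to detect both inhibitors and activators: LmPK at 0.1 nM, with a 0.5 nM enzyme column as activation reference. PEP 0.5 mM, ADP 0.1 mM; ATP detected by luminescence after 1 h.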
Giardia FBPA inh – inhibitors of Giardia lamblia fructose-1,6-bisphosphate aldolase; purified Giardia FBPA; Potency, µM (highest dose often 59.6 µM), without a hit: at the highest dose activity, negative = inhibition, usual class: inhibitors; 290,000 tested, 0.71% active; further: nearly all actives have a fitted effect of over 55% in size
Target sequence (A8B2U2 whole entry, looked up): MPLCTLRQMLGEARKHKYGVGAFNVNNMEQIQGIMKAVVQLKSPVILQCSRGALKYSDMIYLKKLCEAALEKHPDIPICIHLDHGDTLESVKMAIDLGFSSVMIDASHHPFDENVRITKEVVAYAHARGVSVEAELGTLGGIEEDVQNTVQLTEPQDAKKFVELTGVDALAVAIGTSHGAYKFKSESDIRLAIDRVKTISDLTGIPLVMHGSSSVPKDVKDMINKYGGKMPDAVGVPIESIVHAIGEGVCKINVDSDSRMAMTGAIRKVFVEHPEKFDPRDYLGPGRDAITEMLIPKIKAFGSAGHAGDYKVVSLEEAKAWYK
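40 nM FBPA preincubated 10 min at RT with compound (up to 57.5 uM final), then substrate plus GAPDH/TPI/NAD/arsenate coupling and diaphorase/resazurin added. Fluorescence read after 20 min at RT, 525/598 nm.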
Numbers without * were called inactive; [ ] = remark or other dose. Sampled rows, rich in hits. Any-hit rate of the full collection: about 1.4%. Unless noted, the call rests on the fitted dose curve; in most records, active means well fitted curve in the direction sought with a large enough effect; inconclusive means small, poorly fitted or top-dose-only effect, or another doubt; inactive means no such curve, though single readings can be large; an effect the other way counts as inactive or inconclusive. Unless noted, on the % scale 0 is the no-effect control and ±100 the full control effect; potency means the concentration at half of the fitted maximal effect.

`CCOC(=O)c1ccc(NC(=O)c2ccccc2)cc1` gave RE007 growth inh 7%, Tb PYK inh 12%, AmpC detergent inconclusive, AmpC no deterg 10µM*, LmPK inh -3% and Giardia FBPA inh -3%.
Screening O=C(Cc1nc2ccccc2s1)c1ccc(O)cc1O returned AmpC detergent 0%, AmpC no deterg -23%, LmPK inh 3% and Giardia FBPA inh -9%.
For COc1ccc2[nH]c3c(=O)n(CCCCC(=O)N4CCCC4)c(=S)[nH]c3c2c1 the results were RE007 growth inh -6%, Tb PYK inh inconclusive, AmpC detergent 1%, AmpC no deterg -22%, LmPK inh 2µM* and Giardia FBPA inh 4%.
For CC(=O)Nc1ccc2sn(-c3ccccc3)c(=O)c2c1 the results were RE007 growth inh 5% and Tb PYK inh inconclusive.
O=C1CC(N2CCSCC2)C(=O)N1c1cccc(Br)c1 (stereo not drawn) was read as RE007 growth inh 32µM*, Tb PYK inh -22%, AmpC detergent 0%, AmpC no deterg -14%, LmPK inh 2% and Giardia FBPA inh 0%.
CCOC(=O)c1cnn(-c2ccc(C(=O)Nc3ccc(OC(F)(F)F)cc3)cc2)c1N was read as Tb PYK inh 2% and AmpC detergent 9%.
Screening NC(=O)c1c(NC(=O)c2c(F)cccc2F)sc2c1CCN(Cc1ccccc1)C2 returned RE007 growth inh -3%, Tb PYK inh -1%, AmpC detergent -14%, AmpC no deterg 7%, LmPK inh 5% and Giardia FBPA inh inconclusive.
For COc1ccccc1C1CC(=O)Oc2cc(C)c(Cl)cc21 (stereo not drawn) the results were RE007 growth inh -9%, Tb PYK inh 2%, AmpC no deterg -27% and Giardia FBPA inh -7%[89.2 µM].
COc1cc(CNCCSc2nnnn2C)ccc1OCc1ccccc1C was read as Tb PYK inh -3% and AmpC detergent 0%.
Screening O=c1[nH]cc(N=Cc2cc([N+](=O)[O-])ccc2O)c(=O)[nH]1 returned AmpC detergent 0%, AmpC no deterg -6%, LmPK inh -4% and Giardia FBPA inh 26%.
For O=C(COc1ccc2ccccc2c1)NC1CC(=O)N(c2ccccc2)C1 (stereo not drawn) the results were Tb PYK inh -4% and AmpC detergent -4%.
For CC1=C(n2nnc([N+](=O)[O-])n2)C(c2cccnc2)C(C#N)=C(N)O1 (stereo not drawn) the results were RE007 growth inh 4%, Tb PYK inh 1%, AmpC detergent -11%, AmpC no deterg -22%, LmPK inh -1% and Giardia FBPA inh 5µM*.
Cc1ccc2c(c1)N(C(=O)N1CCC(C(=O)NCc3ccccc3C)CC1)CC(C)O2 (stereo not drawn) was read as Tb PYK inh -2% and AmpC detergent 20%.
`O=C(N/N=C/c1ccc(N2CCCCC2)o1)c1ccccc1` gave RE007 growth inh -9%, Tb PYK inh 22µM*, AmpC detergent -1%, AmpC no deterg -39%, LmPK inh -13% and Giardia FBPA inh -28%.
O=C(N/N=C/c1ccccc1)c1ccc(N2CCOCC2)c([N+](=O)[O-])c1 was read as RE007 growth inh 9%, Tb PYK inh 5%, AmpC detergent -4%, AmpC no deterg inconclusive, LmPK inh 0% and Giardia FBPA inh -9%.
For CCc1ccc(Nc2n[n+](-c3ccccc3)c(-c3ccc(SC)cc3)s2)cc1 the results were RE007 growth inh 3%, Tb PYK inh -14%, AmpC detergent inconclusive, AmpC no deterg 44%, LmPK inh -6% and Giardia FBPA inh -25%.
Screening CCOc1ccc(N2C(=O)CC(SCCN)C2=O)cc1 (stereo not drawn) returned RE007 growth inh 20µM*, Tb PYK inh 0%, AmpC detergent inconclusive, AmpC no deterg -2%, LmPK inh -28% and Giardia FBPA inh -24%.
COc1cccc2cc(C(=O)CS(=O)(=O)c3ccc(Cl)cc3)c(=O)oc12 was read as RE007 growth inh 28%, Tb PYK inh 0%, AmpC detergent 4%, AmpC no deterg 16µM* and LmPK inh 1%.
Screening CC(C)OCCCNC(=S)Nc1ccc(S(N)(=O)=O)cc1 returned RE007 growth inh 19%, Tb PYK inh inconclusive, AmpC detergent -4%, AmpC no deterg -32%, LmPK inh 1% and Giardia FBPA inh 14µM*.
`Cc1ccccc1-c1n[nH]c(=S)n1/N=C/C=C/c1ccco1` gave RE007 growth inh 4%, Tb PYK inh -24%, AmpC detergent 3%, AmpC no deterg 10µM*, LmPK inh -1% and Giardia FBPA inh -10%.
CCN(CC)c1nn2c(=O)c(C(=O)NCc3cccc(OC)c3OC)cnc2s1 was read as Tb PYK inh -9% and AmpC detergent 24%.
`CCOC(=O)Cn1cccc1-c1nc(-c2ccc(OC)cc2)c(-c2ccc(OC)cc2)s1` gave Tb PYK inh 4%.
For Clc1ccc(-c2nc3ccccc3[nH]2)cn1 the results were RE007 growth inh -17%, Tb PYK inh -9%, AmpC detergent 2%, AmpC no deterg -18%, LmPK inh 25µM* and Giardia FBPA inh inconclusive.
For CC(=O)c1ccc(NS(=O)(=O)c2cc(-c3cc(C)no3)ccc2C)cc1 the results were Tb PYK inh 1% and AmpC detergent 10%.
For CCc1ccc(NC(=O)CSc2nc3ncccc3[nH]2)cc1 the results were Tb PYK inh -6% and AmpC detergent 15%.
O=C(NC(=S)Nc1ccc2c(c1)OCCO2)c1ccc(F)cc1Cl was read as RE007 growth inh -5%, Tb PYK inh -3%, AmpC detergent 79µM*, AmpC no deterg -10%, LmPK inh 3% and Giardia FBPA inh 2%.
`Cc1ccc(-n2c(=O)[nH]cc(C(=O)N3CCc4ccccc43)c2=O)cc1C` gave RE007 growth inh -3%, Tb PYK inh 0%, AmpC detergent inconclusive, AmpC no deterg 10µM*, LmPK inh -4% and Giardia FBPA inh -4%.
`COc1ccccc1NC1=C(Cl)C(=O)N(C2CCCCC2)C1=O` gave RE007 growth inh 10%, Tb PYK inh -1%, AmpC detergent 3%, AmpC no deterg 14µM*, LmPK inh 0% and Giardia FBPA inh -2%.
`Nc1cccc(-c2nc3ccc(N)cc3s2)c1` gave RE007 growth inh -24%, Tb PYK inh inconclusive, AmpC detergent -2%, AmpC no deterg -17%, LmPK inh 13µM* and Giardia FBPA inh -10%.
For Cc1cccc(C2CC(c3ccc(Cl)cc3)Nc3nc(N)nn32)c1 (stereo not drawn) the results were RE007 growth inh 1%, Tb PYK inh -3%, AmpC detergent inconclusive, AmpC no deterg 3.5µM*, LmPK inh 4% and Giardia FBPA inh 4%.
